High-throughput results (PubChem)
Rows were chosen to be rich in hits. Some 3.6% of all compounds tested hit in one or more screens of this group.
Pf apPOL block: Pf-apPOL DNA polymerase inhibition; actives 0.25% (n = 210,000); Recombinant Pf-apPOL, molecular beacon fluorescence, 1.5 h; inhibition, % at 10 µM
mHTT-CaM PPI inh: disrupts binding of mutant huntingtin to calmodulin; P42858; AlphaScreen His-mHTT/GST-CaM binding, luminescence; inhibition, % at 15 µM; actives 3.6% (n = 190,000);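 further: 0% = both proteins with DMSO and 100% = one protein alone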
Numbers without * were called inactive. No stated cut-off is given here; in the data, active means inhibition above about 50%; inactive means the rest.

Results for COc1cccc(C2CC(C(F)(F)F)n3ncc(C(=O)NCc4ccc(F)cc4)c3N2)c1 (configuration not stated) ?
Pf apPOL block: -7; mHTT-CaM PPI inh: 64*

Results for CCOc1ccc(NC(=O)C2CCCN(c3nnc4ccccn34)C2)cc1 (configuration not stated) ?
Pf apPOL block: -4; mHTT-CaM PPI inh: 5

Results for CC(=O)NC(c1ccc(C(C)C)cc1)c1ccc2cccnc2c1O (configuration not stated) ?
Pf apPOL block: -34; mHTT-CaM PPI inh: 100*

How did COc1cc(C2C3=C(CC(C)(C)CC3=O)NC3=C2C(=O)c2ccccc23)cc(OC)c1OC (configuration not stated) do in these assays?
Pf apPOL block: -1; mHTT-CaM PPI inh: 61*

Results for CC(C)(C)c1ccc(C(=O)NNC(=O)c2ccc(C(C)(C)C)cc2)cc1 ?
Pf apPOL block: 6

How did O=C(Nc1nnc(C2CC(=O)N(c3ccccc3)C2)o1)c1cccs1 (configuration not stated) do in these assays?
Pf apPOL block: -5; mHTT-CaM PPI inh: 56*

What do the screens show for `Cc1cc(/C=C2\C(=O)NC(=O)N(c3ccccc3)C2=O)c(C)n1-c1ccc([N+](=O)[O-])cc1`?
Pf apPOL block: -7; mHTT-CaM PPI inh: -2

How did CCc1cc2c(=O)c(-c3nc4ccccc4n3C)c(COCC(=O)O)oc2cc1OC(=O)C(C)(C)C do in these assays?
Pf apPOL block: -3; mHTT-CaM PPI inh: 51*

Results for COc1ccccc1CNC(=O)c1cn(CC(C)C)c(=O)c2c1c1ccccc1n2C ?
Pf apPOL block: 3; mHTT-CaM PPI inh: -3

How did Cc1cccc(NC(NC(=O)N(C)C)C(Cl)(Cl)Cl)c1 (configuration not stated) do in these assays?
Pf apPOL block: -3; mHTT-CaM PPI inh: 5

What do the screens show for `C[C@@H](c1ccccc1)N1C[C@@H](COCc2ccccc2)Oc2cc(N3CC[C@@H](O)C3)ccc2S1(=O)=O`?
Pf apPOL block: -4; mHTT-CaM PPI inh: 56*

What do the screens show for `CCN(CC)C(=O)c1cc2c(s1)CCC(C(=O)Nc1ccc(F)cc1)C2` (configuration not stated)?
Pf apPOL block: -4; mHTT-CaM PPI inh: 0

What do the screens show for `O=C(c1ccc(F)cc1)N1CCCC2(CC(c3ccccc3)=CO2)C1` (configuration not stated)?
Pf apPOL block: -6; mHTT-CaM PPI inh: 99*

Results for COc1ccccc1CC(=O)N1CC2CN(S(=O)(=O)c3ccc(C)cc3)CC(C1)O2 ?
Pf apPOL block: -6; mHTT-CaM PPI inh: -2

How did CCCn1c(N2CCCC(C(=O)NC3CC3)C2)nc2ccccc21 (configuration not stated) do in these assays?
Pf apPOL block: -10; mHTT-CaM PPI inh: 1

Results for Cc1nc2c(C(=O)NCCC(C)C)cnn2c(C)c1Cc1cccc(Cl)c1 ?
Pf apPOL block: -10; mHTT-CaM PPI inh: -19

Results for O=C1CC(c2nc(-c3cccs3)no2)CN1Cc1ccco1 (configuration not stated) ?
Pf apPOL block: -1; mHTT-CaM PPI inh: -12

What do the screens show for `Cc1ccc(-c2csc(N3N=C(c4ccc([N+](=O)[O-])cc4)CC3=O)n2)cc1`?
Pf apPOL block: 0; mHTT-CaM PPI inh: 53*

What do the screens show for `Cn1c(=O)c(NCCc2ccc(Cl)cc2)nc2ccncc21`?
Pf apPOL block: -5; mHTT-CaM PPI inh: -2

Results for COc1ccc(C(=O)Nc2nc3ccc(C)cc3s2)cc1[N+](=O)[O-] ?
Pf apPOL block: -23; mHTT-CaM PPI inh: 2

What do the screens show for `Cn1cc(-c2nc(C(=O)NCc3ccc(F)c(Cl)c3)cs2)c2cccnc21`?
Pf apPOL block: 2; mHTT-CaM PPI inh: 100*

What do the screens show for `O=C(Nc1ccccn1)c1ccc(SC2CCCCC2)c([N+](=O)[O-])c1`?
Pf apPOL block: -10; mHTT-CaM PPI inh: 14

Results for Cc1cccc(-n2ccnc2SCC(=O)Nc2ccc(F)cc2F)c1C ?
Pf apPOL block: 10; mHTT-CaM PPI inh: 25

How did O=C1C=CC(=Nc2ccc(Br)cc2)C=C1 do in these assays?
Pf apPOL block: -5; mHTT-CaM PPI inh: 87*

Results for CCCN(C(=O)Cn1nnnc1N)C1(C(=O)Nc2ccccc2C)CCCCC1 ?
Pf apPOL block: 6; mHTT-CaM PPI inh: 0

How did COc1cc(Br)cc(/C=C/c2ccc3cccc(O)c3n2)c1O do in these assays?
Pf apPOL block: -8; mHTT-CaM PPI inh: 36

What do the screens show for `COc1cccc(NC(=O)Nc2nnc(COc3ccccc3F)s2)c1`?
Pf apPOL block: 17; mHTT-CaM PPI inh: 3

What do the screens show for `COc1ccc(-c2c(-c3ccc(O)cc3O)n[nH]c2C)cc1`?
Pf apPOL block: 12; mHTT-CaM PPI inh: 35

What do the screens show for `COc1ccccc1C1CC(c2ccc(I)cc2)Nc2ncnn21` (configuration not stated)?
Pf apPOL block: -8; mHTT-CaM PPI inh: 41

How did CCOc1cc(C2Nc3ccc(C(=O)c4ccccc4)cc3NC3=C2C(=O)CCC3)ccc1O (configuration not stated) do in these assays?
Pf apPOL block: -9; mHTT-CaM PPI inh: 16

Results for Cn1nc(COCc2ccccc2F)c2c1CCN(C(=O)c1ccccc1)C2 ?
Pf apPOL block: -4; mHTT-CaM PPI inh: 7

What do the screens show for `Oc1ccc(N=Cc2ccc(Br)cc2)cc1`?
Pf apPOL block: -8; mHTT-CaM PPI inh: 64*

Results for Cc1ccnc(NC(=O)Cc2ccc(Cl)cc2)c1 ?
Pf apPOL block: -7; mHTT-CaM PPI inh: -4

How did COc1cccc(-c2cc3n(n2)CCCN(C(=O)NCC2CCCO2)C3)c1 (configuration not stated) do in these assays?
Pf apPOL block: -6; mHTT-CaM PPI inh: 4

Results for Cc1sc2nc(C3CC3)nc(N3CCN(C(=O)CCCl)CC3)c2c1C ?
Pf apPOL block: -9; mHTT-CaM PPI inh: 22

Results for CN(C)CCNC(=O)c1cn2cc(Cl)ccc2n1 ?
Pf apPOL block: -6; mHTT-CaM PPI inh: -6

What do the screens show for `Cc1ccc(N=Cc2cc(C)c(C)cc2O)c(O)c1`?
Pf apPOL block: 8; mHTT-CaM PPI inh: 53*

What do the screens show for `COc1cccc(CC(=O)Nc2cc(C)n(-c3cccc(C)c3)n2)c1`?
Pf apPOL block: -1; mHTT-CaM PPI inh: 6

What do the screens show for `CC(C)(C)N=C1Nc2ccccc2NC12CCCN(C(=O)Cc1ccccc1F)C2` (configuration not stated)?
Pf apPOL block: -2; mHTT-CaM PPI inh: 65*

How did C=CCNC(=O)CN(c1ccc(I)cc1)S(C)(=O)=O do in these assays?
Pf apPOL block: -8; mHTT-CaM PPI inh: -5

How did CCOc1ccc(C(=O)Nc2ccc(NC(C)=O)cc2)cc1Br do in these assays?
Pf apPOL block: -4; mHTT-CaM PPI inh: -1

How did O=C(NCC#CCN1CCc2ccccc2C1)c1cc(C2CC2)on1 do in these assays?
Pf apPOL block: -4; mHTT-CaM PPI inh: 0

What do the screens show for `CCn1c(N2CCC(C(=O)N3CCN(c4ccc(F)cc4)CC3)CC2)cc(=O)n(C)c1=O`?
Pf apPOL block: 4; mHTT-CaM PPI inh: 70*

Results for Cn1cc(/C=C2\SC(=Nc3ccccc3)NC2=O)c2ccccc21 ?
Pf apPOL block: 1; mHTT-CaM PPI inh: 55*

How did O=C(Cn1[nH]c2c(cnc3ccc(Cl)cc32)c1=O)Nc1cccc(Cl)c1 do in these assays?
Pf apPOL block: 0; mHTT-CaM PPI inh: 21

What do the screens show for `O=C1C=C/C(=C/c2ccc(Br)o2)O1`?
mHTT-CaM PPI inh: 5

What do the screens show for `Cc1cccc(-c2nnc(C)c(N3CCc4ccccc4C3)n2)c1`?
Pf apPOL block: -1; mHTT-CaM PPI inh: 100*
